Laboratory results published in PubChem BioAssay AID1159580 (chemical genetic matrix, 2015).
In all, about 5,500 compounds went through this assay and about 2,000 (36%) were called active. Roughly 18% stayed inconclusive and do not appear here. No stated cut-off is given here; in the data, active means normalized growth mostly below about 0.91 (no sharp cut-off); inconclusive means no clear call, values can overlap the other calls; inactive means mostly above about 0.92. The list shows a part of the results. Where a SMILES comes first, the peptide text is derived from it.

Assay: chemical genetic growth profiling, strain panel (AID 1159580);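 further: tested at 20 µM; growth read once vehicle control cultures reached saturation at 30 °C; 1 = growth at the plate median or of vehicle wells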
Settings: S. cerevisiae deletion strains, growth OD
[1] = locus YJL095W, strain BCK1, stronger effect = lower value
[2] = locus YAL013W, strain DEP1, stronger effect = lower value
[3] = locus YMR307W, strain GAS1, stronger effect = lower value

Measured: normalized growth

CC(C)C[C@H](N)C(=O)N[C@@H](C)C(=O)O (H-Leu-Ala-OH)
inactive: locus YHR030C, strain SLT2, stronger effect = lower value 1.01 | locus YHR079C, strain IRE1, stronger effect = lower value 1.01 | [1] 1.02 | locus YJR066W, strain TOR1, stronger effect = lower value 0.975 | locus YLR113W, strain HOG1, stronger effect = lower value 1.02 | locus YNL183C, strain NPR1, stronger effect = lower value 0.954 | locus YOR231W, strain MKK1, stronger effect = lower value 1.03 | locus YPL256C, strain CLN2, stronger effect = lower value 1.02

COc1cc(C(O)C(=O)O)ccc1O (centres undefined)
inactive: [2] 0.996 | locus YAL040C, strain CLN3, stronger effect = lower value 0.984 | locus YCL061C, strain MRC1 (second series), stronger effect = lower value 0.994 | locus YDR150W, strain NUM1, stronger effect = lower value 0.994 | locus YDR363W, strain ESC2, stronger effect = lower value 1.01 | locus YER002W, strain NOP16, stronger effect = lower value 1.03 | locus YGR078C, strain PAC10, stronger effect = lower value 1 | locus YJR075W, strain HOC1, stronger effect = lower value 0.991 | [3] 0.989 | locus YNL128W, strain TEP1, stronger effect = lower value 0.986 | locus YNL153C, strain GIM3, stronger effect = lower value 1.01 | locus YNL175C, strain NOP13, stronger effect = lower value 0.992 | locus YNL197C, strain WHI3, stronger effect = lower value 1.01 | locus YNL224C, strain SQS1, stronger effect = lower value 1.02 | locus YNL322C, strain KRE1, stronger effect = lower value 0.998 | locus YOR083W, strain WHI5 (second series), stronger effect = lower value 1.01 | locus YPL055C, strain LGE1, stronger effect = lower value 1.01

COc1cc(O)c(C(=O)c2ccccc2)cc1O
active: locus YDR392W, strain spt3, stronger effect = lower value 0.705 | locus YER155C, strain BEM2 (second series), stronger effect = lower value 0.764 | locus YLR262C, strain YPT6 (second series), stronger effect = lower value 0.768
inactive: [2] 1.02 | locus YAL021C, strain ccr4, stronger effect = lower value 1.01 | locus YAL026C, strain drs2, stronger effect = lower value 0.963 | locus YAL030W, strain snc1, stronger effect = lower value 1.01 | locus YBL061C, strain skt5, stronger effect = lower value 1.01 | locus YBR009C, strain hhf1, stronger effect = lower value 0.969 | locus YBR021W, strain FUR4, stronger effect = lower value 1.07 | locus YBR023C, strain chs3, stronger effect = lower value 0.985 | locus YBR171W, strain sec66, stronger effect = lower value 1.01 | locus YBR229C, strain ROT2, stronger effect = lower value 1.02 | locus YBR231C, strain swc5, stronger effect = lower value 1.01 | locus YBR279W, strain paf1, stronger effect = lower value 0.988 | locus YCL011C, strain gbp2, stronger effect = lower value 0.971 | locus YCL016C, strain dcc1, stronger effect = lower value 0.965 | locus YCL029C, strain bik1, stronger effect = lower value 0.978 | locus YCL069W, strain vba3, stronger effect = lower value 0.996 | locus YCR088W, strain abp1, stronger effect = lower value 1 | locus YDL005C, strain med2, stronger effect = lower value 1.01 | locus YDL035C, strain GPR1, stronger effect = lower value 1.07 | locus YDL040C, strain nat1, stronger effect = lower value 1 | locus YDL074C, strain BRE1, stronger effect = lower value 1.01 | locus YDL101C, strain DUN1, stronger effect = lower value 0.998 | locus YDL185W, strain tfp1, stronger effect = lower value 0.972 | locus YDL192W, strain arf1, stronger effect = lower value 0.971 | locus YDR001C, strain nth1, stronger effect = lower value 1.02 | locus YDR069C, strain doa4, stronger effect = lower value 1.02 | locus YDR101C, strain arx1, stronger effect = lower value 1.01 | locus YDR137W, strain rgp1, stronger effect = lower value 0.857 | locus YDR159W, strain sac3, stronger effect = lower value 0.973 | locus YDR162C, strain NBP2, stronger effect = lower value 1.02 | locus YDR195W, strain ref2 1.03 | locus YDR297W, strain sur2, stronger effect = lower value 0.99 | locus YDR318W, strain mcm21, stronger effect = lower value 0.963 | locus YDR334W, strain swr1, stronger effect = lower value 1.03 | locus YDR335W, strain msn5, stronger effect = lower value 0.988 | locus YDR388W, stronger effect = lower value 0.979 | locus YDR502C, strain sam2, stronger effect = lower value 0.965 | locus YEL003W, strain gim4, stronger effect = lower value 0.985 | locus YEL037C, strain rad23, stronger effect = lower value 1.01 | locus YEL061C, strain CIN8 (second series), stronger effect = lower value 1.01 | locus YEL061C, strain CIN8, stronger effect = lower value 1.03 | locus YER015W, strain faa2, stronger effect = lower value 0.966 | locus YER016W, strain bim1, stronger effect = lower value 1 | locus YER110C, stronger effect = lower value 0.964 | locus YER111C, strain swi4, stronger effect = lower value 1.02 | locus YER155C, strain BEM2, stronger effect = lower value 1.01 | locus YER167W, strain BCK2, stronger effect = lower value 1 | locus YFR010W, strain ubp6, stronger effect = lower value 1.03 | locus YGL078C, strain dbp3, stronger effect = lower value 0.937 | locus YGL086W, strain mad1, stronger effect = lower value 0.974 | locus YGL167C, strain pmr1, stronger effect = lower value 0.999 | locus YGL173C, strain kem1, stronger effect = lower value 1 | locus YGL227W, strain vid30, stronger effect = lower value 1.01 | locus YGL240W, strain doc1, stronger effect = lower value 0.944 | locus YGL248W, strain PDE1, stronger effect = lower value 1.05 | locus YGL253W, strain hxk2, stronger effect = lower value 1.04 | locus YGR135W, strain pre9, stronger effect = lower value 0.923 | locus YGR252W, strain gcn5, stronger effect = lower value 1 | locus YHR013C, strain ard1, stronger effect = lower value 1.05 | locus YHR027C, strain rpn1, stronger effect = lower value 1.02 | locus YHR079C, strain IRE1 (second series), stronger effect = lower value 0.959 | locus YHR094C, strain hxt1, stronger effect = lower value 0.974 | locus YHR129C, strain ARP1, stronger effect = lower value 1.02 | locus YHR142W, strain chs7, stronger effect = lower value 1.01 | locus YHR200W, strain rpn10, stronger effect = lower value 0.968 | locus YIL066C, strain RNR3, stronger effect = lower value 1.03 | locus YIL073C, strain SPO22, stronger effect = lower value 1 | locus YIL125W, strain kgd1, stronger effect = lower value 1 | locus YIR030C, strain dcg1, stronger effect = lower value 0.976 | locus YJL092W, strain hpr5, stronger effect = lower value 1.01 | locus YJL095W, strain BCK1 (second series), stronger effect = lower value 0.996 | [1] 0.978 | locus YJL115W, strain asf1, stronger effect = lower value 1.02 | locus YJL129C, strain trk1, stronger effect = lower value 0.948 | locus YJL134W, strain LCB3, stronger effect = lower value 1 | locus YJL154C, strain vps35, stronger effect = lower value 1.02 | locus YJL164C, strain tpk1, stronger effect = lower value 0.958 | locus YJL166W, strain qcr8, stronger effect = lower value 0.993 | locus YJL168C, strain set2, stronger effect = lower value 0.989 | locus YJL187C, strain SWE1 (second series), stronger effect = lower value 0.993 | locus YJL187C, strain SWE1, stronger effect = lower value 0.996 | locus YKL009W, strain mrt4, stronger effect = lower value 0.892 | locus YKL068W, stronger effect = lower value 0.982 | locus YKL085W, strain MDH1 (second series), stronger effect = lower value 0.97 | locus YKL085W, strain MDH1, stronger effect = lower value 0.97 | locus YKL160W, strain elf1, stronger effect = lower value 0.945 | locus YKR001C, strain vps1, stronger effect = lower value 1.01 | locus YKR026C, strain gcn3, stronger effect = lower value 1.02 | locus YKR091W, strain srl3, stronger effect = lower value 1.01 | locus YLL001W, strain dnm1, stronger effect = lower value 0.951 | locus YLL026W, stronger effect = lower value 1.01 | locus YLL041C, strain sdh2, stronger effect = lower value 1.01 | locus YLR027C, strain aat2, stronger effect = lower value 1.01 | locus YLR039C, strain RIC1, stronger effect = lower value 0.963 | locus YLR058C, strain SHM2, stronger effect = lower value 1.01 | locus YLR102C, strain apc9, stronger effect = lower value 0.97 | locus YLR221C, strain rsa3, stronger effect = lower value 0.988 | locus YLR258W, strain gsy2, stronger effect = lower value 0.962 | locus YLR268W, strain sec22, stronger effect = lower value 0.976 | locus YLR320W, strain mms22, stronger effect = lower value 0.944 | locus YLR330W, strain CHS5, stronger effect = lower value 1.02 | locus YLR342W, strain FKS1, stronger effect = lower value 0.993 | locus YLR357W, strain rsc2, stronger effect = lower value 0.994 | locus YLR370C, strain arc18, stronger effect = lower value 1 | locus YLR371W, strain rom2, stronger effect = lower value 0.966 | locus YLR384C, strain iki3, stronger effect = lower value 0.996 | locus YLR418C, strain cdc73, stronger effect = lower value 1.03 | locus YML016C, strain PPZ1, stronger effect = lower value 1.01 | locus YML032C, strain rad52, stronger effect = lower value 0.967 | locus YML120C, strain ndi1, stronger effect = lower value 0.965 | locus YML124C, strain tub3, stronger effect = lower value 0.97 | locus YMR058W, strain fet3, stronger effect = lower value 1.02 | locus YMR078C, strain ctf18, stronger effect = lower value 0.952 | locus YMR125W, strain sto1, stronger effect = lower value 1.01 | locus YMR129W, stronger effect = lower value 1 | locus YMR205C, strain PFK2, stronger effect = lower value 0.991 | locus YMR223W, strain ubp8, stronger effect = lower value 0.932 | locus YMR231W, strain pep5, stronger effect = lower value 1.01 | [3] 1.19 | locus YNL067W, strain RPL9B, stronger effect = lower value 1.01 | locus YNL071W, strain lat1, stronger effect = lower value 0.982 | locus YNL209W, strain ssb2, stronger effect = lower value 0.947 | locus YNL233W, strain BNI4, stronger effect = lower value 1.04 | locus YNL248C, strain rpa49, stronger effect = lower value 1.03 | locus YNL250W, strain rad50, stronger effect = lower value 0.924 | locus YNL271C, strain bni1, stronger effect = lower value 0.951 | locus YNL298W, strain CLA4, stronger effect = lower value 0.995 | locus YNL307C, strain MCK1, stronger effect = lower value 0.971 | locus YNL322C, strain KRE1 (second series), stronger effect = lower value 0.973 | locus YNR049C, strain mso1, stronger effect = lower value 1.03 | locus YNR052C, strain pop2, stronger effect = lower value 0.96 | locus YOL012C, strain htz1 1.3 | locus YOL147C, strain pex11, stronger effect = lower value 0.979 | locus YOR001W, strain rrp6, stronger effect = lower value 0.995 | locus YOR061W, strain CKA2, stronger effect = lower value 1.01 | locus YOR069W, strain VPS5, stronger effect = lower value 0.999 | locus YOR070C, strain gyp1, stronger effect = lower value 0.983 | locus YOR080W, strain dia2, stronger effect = lower value 1.02 | locus YOR083W, strain WHI5, stronger effect = lower value 0.933 | locus YOR106W, strain vam3, stronger effect = lower value 0.917 | locus YOR136W, strain idh2, stronger effect = lower value 0.977 | locus YOR144C, strain elg1, stronger effect = lower value 0.976 | locus YOR184W, strain ser1, stronger effect = lower value 1.07 | locus YOR265W, strain rbl2, stronger effect = lower value 1.01 | locus YOR270C, strain vph1, stronger effect = lower value 0.974 | locus YOR290C, strain snf2, stronger effect = lower value 0.946 | locus YOR316C, strain cot1, stronger effect = lower value 0.958 | locus YPL051W, strain arl3, stronger effect = lower value 0.924 | locus YPL078C, strain atp4, stronger effect = lower value 0.952 | locus YPL106C, strain sse1, stronger effect = lower value 0.943 | locus YPL240C, strain hsp82, stronger effect = lower value 0.997 | locus YPR119W, strain clb2, stronger effect = lower value 0.95 | locus YPR141C, strain kar3, stronger effect = lower value 0.96 | locus YPR163C, strain tif3, stronger effect = lower value 0.94 | locus YPR167C, strain met16, stronger effect = lower value 0.953 | strain wtn01, stronger effect = lower value 0.998
